Screens deposited in PubChem by several laboratories.
Most compounds without a hit are left out; they make up all but 3.1% or so of the library.
GDH-TPI counter: GDH-TPI coupled enzyme inhibition counter-screen | GDH-TPI coupled enzyme counterscreen, NADH absorbance | inhibition, % at 4.8 µM | 1.2% of 360,000 active | AID 588335; in the data active = inhibition above about 30%;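 also: 0% = DMSO wells and 100% = wells lacking the enzyme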
FBA Mtb inh: Mtb fructose-bisphosphate aldolase inhibition. inhibition, % at 1 µM. 2.3% of 360,000 active. P9WQA3. AID 588726. purified M. tuberculosis FBA, fluorescence read-out; in the data active = inhibition above about 27%;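 also: 0% = vehicle and 100% = reference inhibitor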
Target sequence (P9WQA3 whole entry, looked up): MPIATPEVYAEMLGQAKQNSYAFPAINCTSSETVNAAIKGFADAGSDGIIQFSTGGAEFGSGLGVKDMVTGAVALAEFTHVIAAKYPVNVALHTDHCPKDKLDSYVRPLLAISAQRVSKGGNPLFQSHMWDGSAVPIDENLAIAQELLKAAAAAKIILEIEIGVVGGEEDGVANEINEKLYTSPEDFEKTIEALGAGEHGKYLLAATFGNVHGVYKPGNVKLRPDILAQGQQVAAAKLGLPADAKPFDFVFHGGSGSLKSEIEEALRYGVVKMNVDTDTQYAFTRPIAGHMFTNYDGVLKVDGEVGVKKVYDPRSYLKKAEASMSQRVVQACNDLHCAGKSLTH
3CLpro inhibitor: SARS-CoV 3CLpro protease inhibition | 0.14% of 290,000 active | P0C6X7 | recombinant SARS-CoV 3CLpro, quenched FRET peptide cleavage | inhibition, % at 6 µM; in the data active = inhibition above about 12%
BioA inh: blocks M. tuberculosis BioA enzyme activity. AID 602481. purified M. tuberculosis BioA enzyme, plate reader. inhibition, % at 9.99 µM. 0.096% of 360,000 active; in the data active = inhibition above about 40%
FadD28 binding: M. tuberculosis FadD28 bisubstrate binding inhibition | inhibition, % at 12.5 µM | FadD28 bisubstrate probe binding, fluorescence polarization | AID 588549 | 0.22% of 360,000 active; in the data active = inhibition above about 8.5%, passing the limit was not always enough
* = called active by the depositor; ? = inconclusive; / = no result shown; + = active, no number.

SMILES | GDH-TPI counter | FBA Mtb inh | 3CLpro inhibitor | BioA inh | FadD28 binding
N#Cc1nc(Cc2ccccc2)oc1NCc1ccccc1 | 1.2 | -8.1 | 1.6 | 1.8 | 0.0
CCc1cc(=O)oc2c(CN3CCN(C)CC3)c(O)ccc12 | 18.4 | + | -1.5 | 0.0 | 0.3
COc1ccc(NC(=O)Nc2cccc3c2O[C@H](CN(C)C(=O)Nc2ccc(OC)cc2)[C@H](C)CN([C@@H](C)CO)C3=O)cc1 | / | / | / | 4.4 | /
Cn1c(=O)c2cc(NC(=O)Nc3cccnc3)ccc2n1Cc1cccc(C(F)(F)F)c1 | 5.3 | 114.4* | / | 17.1 | ?
C[C@H]1CCCCO[C@@H](CN(C)C(=O)Nc2ccc(C(F)(F)F)cc2)[C@@H](C)CN([C@@H](C)CO)C(=O)c2cc(NC(=O)NC3CCCCC3)ccc2O1 | / | / | / | 1.5 | /
COc1ccc(/C=N/NC(=O)CSCc2ccc([N+](=O)[O-])cc2)cc1OC | 40.7* | -0.1 | -0.1 | -0.7 | -1.4
O=C(c1cccnc1)N1CCCCN2[C@H](C1)[C@H](c1ccc(C#Cc3ccccc3)cc1)[C@@H]2CO | / | / | / | 2.0 | /
COc1ccc2c(c1)[nH]c1c(C)nccc12 | 7.2 | 150.5* | / | 2.8 | -3.7
CCc1cc(=O)oc2cc(C)c(CN3CCCC(C)C3)c(O)c12 (configuration not stated) | 14.0 | 0.6 | -4.2 | -0.3 | -2.4
CCCNC(=O)C[C@@H]1C[C@@H]2c3cc(NS(=O)(=O)c4cccc(OC)c4)ccc3O[C@@H]2[C@@H](CO)O1 | / | / | / | 1.2 | /
COc1ccc(C(=O)/C=C/N(C)C)cc1 | 44.5* | -1.1 | 4.8 | -1.7 | -5.6
COc1ccc(OC)c(NC(=O)CSc2ncnc3sc(C)cc23)c1 | 9.1 | -0.1 | / | -0.2 | 13.7*
COc1ccc(-c2cc(-c3ccccc3)nc(N3CCCC3)n2)cc1OC | 11.6 | 11.3 | 2.7 | -3.1 | -3.8
COc1ccc(CCNC(=O)c2cc3c(=O)n4cccc(C)c4nc3n(Cc3ccco3)c2=N)cc1OC | 11.6 | 10.4 | -2.5 | -1.0 | -5.5
CN1[C@H](CO)[C@H]2c3ccccc3N(C(=O)Nc3cc(F)ccc3F)C[C@H]21 | / | / | / | -0.6 | /
C[C@@H]1CN([C@H](C)CO)C(=O)c2cc(NC(=O)CCC(F)(F)F)ccc2O[C@H]1CN(C)C(=O)Nc1ccc2c(c1)OCO2 | / | / | / | 0.2 | /
CCOC(=O)c1nc(-c2ccccc2)oc1N(C)C | 14.8 | 131.4* | -0.3 | -2.6 | 1.5
CCOc1cccc(/C=C/c2cc(C(=O)O)c3ccccc3n2)c1OC | 48.1* | -7.5 | -2.8 | -2.4 | 0.1
C/C(=N\Nc1ccc(Cl)c(C(=O)O)c1)c1ccc(N2CCOCC2)cc1 | 30.9* | -2.7 | 4.2 | -0.5 | 1.9
Cc1c(N/C=C/C(=O)C(F)(F)F)c(=O)n(-c2ccccc2)n1C | 11.2 | -0.4 | 1.1 | -0.4 | -1.6
COC(=O)c1ccc2nc(-c3ccc4c(c3)OCO4)cn2c1 | 30.5 | 2.6 | -0.5 | -1.9 | -0.6
C[C@H](CO)N1C[C@H](C)[C@H](CN(C)C(=O)CCN2CCCCC2)Oc2ncc(C#CCN(C)C)cc2C1=O | / | / | / | 4.6 | /
CCN(CC)Cc1c(O)ccc2c(=O)c(Oc3ccccc3OC)c(C)oc12 | 21.7 | + | -1.8 | -0.6 | -0.3
CN(C(=O)COC(=O)c1ccc(Cl)cc1N)C1CCS(=O)(=O)C1 (configuration not stated) | 5.1 | 66.6* | -5.7 | -0.5 | -0.4
Cc1noc(C)c1S(=O)(=O)Nc1ccc2c(c1)C(=O)N([C@H](C)CO)C[C@@H](C)[C@@H](CN(C)C)OCCCC[C@@H](C)O2 | / | / | / | -2.0 | /
SMILES | GDH-TPI counter | FBA Mtb inh | 3CLpro inhibitor | BioA inh | FadD28 binding
CCn1c(=O)c2cc(C(=O)N(C)c3ccc(OC)cc3OC)sc2c2ccccc21 | 49.4* | 4.9 | -1.8 | -0.2 | -21.0
CO[C@@H]1CN(C)C(=O)c2cc(NC(=O)C3CCCC3)ccc2OC[C@@H](C)N(S(=O)(=O)c2ccc(Cl)cc2)C[C@H]1C | / | / | / | -0.1 | /
C[C@H](CO)N1C[C@H](C)[C@@H](CN(C)Cc2ccncc2)OCc2ccccc2-c2ccccc2C1=O | / | / | / | 0.8 | /
COc1ccccc1C(=O)NCCNc1nc2cc(C)cc(C)c2cc1C#N | 9.6 | 5.5 | -2.3 | 3.5 | -1.6
C[C@H]1CN([C@@H](C)CO)C(=O)c2cc(NC(=O)CCCN(C)C)ccc2O[C@@H]1CN(C)Cc1ccc(Oc2ccccc2)cc1 | / | / | / | 3.5 | /
COc1ccc(C(=O)/C=C/N(C)C)cc1OC | 33.6* | 0.2 | 0.6 | 13.8 | -5.1
O=C1NN(c2ccc(Cl)cc2)C(=O)/C1=C\c1ccc(-c2cccc(C(=O)O)c2)o1 | 6.7 | -13.0 | 3.9 | / | 23.1*
